# Screening results (PubChem)
# Hits are enriched below; roughly 18% of the tested compounds scored in any of these assays.
# DT40 TDP1 CPT – growth inhibition of DT40 Tdp1-/-;hTDP1 cells with camptothecin (screen for TDP1 inhibitors); chicken DT40 Tdp1-/-;hTDP1 cells + 20 nM CPT, ATP luminescence, 48 h; Potency, µM (top dose mostly 46.2 µM), without a hit: at the top dose activity change, negative = growth inhibition, actives largely listed as inhibitors; hit rate 12% among 420,000; AID 686979; also: potency is read from the fitted curve at half-maximal effect; nearly all actives have a fitted effect of over 55% in size
#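 Chicken DT40 Tdp1-/- cells stably complemented with human TDP1 were seeded at 400 cells/well in medium containing 20 nM camptothecin, exposed to pin-transferred compounds, and grown at 37 °C for at least 48 hr. Viability was read as ATP luminescence.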
# CtBP-E1A blk – inhibitors of CtBP/E1A interaction | hit rate 0.49% among 340,000 | AlphaScreen GST-E1A/His-CtBP binding, 1536-well; stronger effect = lower value | activity change, % (no concentration beside the values) | AID 651724; in the data active = activity change below about -65%; inconclusive = mostly about -30% to -63%
#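 In 5 uL wells, 23 nL compound meets equimolar GST-E1A and His-CtBP (5X stock 125 nM each) for 2 h, 37 °C. Beads (5X, 50 ug/mL) then 1 h, 37 °C, dark.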
# Six1-Eya2 blk – Six1/Eya2 interaction inhibition | AlphaScreen GST-Six1/His-Eya2 binding, biochemical; stronger effect = lower value | activity change, % (no concentration beside the values) | hit rate 0.56% among 360,000 | AID 651725; in the data active = activity change below about -65%; inconclusive = mostly about -30% to -63%
# Target sequence (O00167 whole entry, looked up): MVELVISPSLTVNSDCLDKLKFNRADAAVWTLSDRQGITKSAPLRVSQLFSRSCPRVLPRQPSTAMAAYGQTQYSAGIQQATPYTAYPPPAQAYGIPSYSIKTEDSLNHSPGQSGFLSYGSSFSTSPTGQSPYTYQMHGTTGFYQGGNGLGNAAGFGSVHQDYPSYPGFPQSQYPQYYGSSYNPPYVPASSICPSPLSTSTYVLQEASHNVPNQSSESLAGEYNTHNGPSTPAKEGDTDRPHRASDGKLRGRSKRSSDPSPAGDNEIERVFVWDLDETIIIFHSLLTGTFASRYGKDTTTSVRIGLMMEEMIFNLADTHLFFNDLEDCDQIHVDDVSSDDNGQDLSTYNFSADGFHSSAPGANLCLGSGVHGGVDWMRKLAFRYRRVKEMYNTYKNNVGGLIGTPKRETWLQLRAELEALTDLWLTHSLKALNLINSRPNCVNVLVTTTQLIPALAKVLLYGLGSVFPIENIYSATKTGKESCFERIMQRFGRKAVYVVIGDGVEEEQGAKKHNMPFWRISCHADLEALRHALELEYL
# Target sequence (Q15475 whole entry, looked up): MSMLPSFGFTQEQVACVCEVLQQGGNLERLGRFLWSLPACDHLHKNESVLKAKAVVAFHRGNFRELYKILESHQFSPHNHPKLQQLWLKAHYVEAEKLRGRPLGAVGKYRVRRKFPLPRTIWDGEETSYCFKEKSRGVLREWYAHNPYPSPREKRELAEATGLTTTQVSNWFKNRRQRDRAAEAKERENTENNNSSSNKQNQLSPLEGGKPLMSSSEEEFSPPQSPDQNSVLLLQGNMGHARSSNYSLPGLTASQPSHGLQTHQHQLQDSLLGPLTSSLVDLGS
#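 Homogeneous AlphaScreen proximity assay pairing GST-Six1 with His-tagged Eya2 (added as 5X mix: 250 nM and 500 nM) in 50 mM Tris pH 8.0, 300 mM NaCl, 1 mM TCEP. Glutathione donor and nickel acceptor beads; 1 h, 37 °C, dark.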
# IL1B secr inh – inhibitors of inflammasome signaling (IL-1 beta secretion). hit rate 4.7% among 360,000. activity change, % at 57.5 µM. AID 743279. THP-1 LPS/ATP IL-1B secretion, AlphaLISA, 16 h; stronger effect = lower value; in the data active = activity change below about -50%; inconclusive = mostly about -30% to -49%
#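 Secreted IL-1B measured by AlphaLISA bead assay after 16 h compound exposure of THP-1 cells; compounds (final up to 57.5 uM) added 1 h before LPS (250 ng/mL) and ATP (1.25 mM) stimulation; lower signal means less secretion.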
# TDP1 inh – TDP1 (human) enzyme inhibition; Q9NUW8; recombinant TDP1, AlphaScreen DNA substrate cleavage; Potency, µM (highest dose often 130 µM), inactives show top-dose activity change, negative = inhibition, usual class: inhibitors; hit rate 0.28% among 350,000; AID 485290; also: potency is read from the fitted curve at half-maximal effect; nearly all actives have a fitted effect of over 40% in size
#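 Recombinant human Tdp1 (E. coli-expressed, 1 nM final) preincubated with compounds 15 min at room temperature, then 5'-biotin/3'-phosphotyrosine-FITC DNA substrate (15 nM final) added for 5 min. AlphaScreen beads (10 ug/ml final) added 10 min; cleavage lowers signal.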
# DT40 TDP1 no CPT – qHTS for Inhibitors of human tyrosyl-DNA phosphodiesterase 1 (TDP1): qHTS in cells in absence of CPT; hit rate 15% among 420,000; Potency, µM (highest dose often 46.2 µM), inactives show at the top dose activity change, negative = growth inhibition, most hits filed as inhibitors; DT40 Tdp1-/- hTDP1 cells, no CPT, ATP luminescence, 48 h; also: potency is read from the fitted curve at half-maximal effect; nearly all actives have a fitted effect of over 55% in size
#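 Growth kinetics read by CellTiter-Glo luminescence after ≥48 hr at 37 °C. Cells: DT40 Tdp1-/- stably carrying human TDP1, 400 per well, compound exposure in the absence of CPT (DMSO vehicle).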
# Starred values were filed as active, the others as inactive; ? = inconclusive; / = not tested or not shown; [ ] = remark or other dose. Unless noted, calls follow the shape of the dose curve; as a rule, active = well fitted curve in the direction sought with a large enough effect; inconclusive = small, poorly fitted or top-dose-only effect, or another doubt; inactive = no such curve, though single readings can be large; an effect the other way counts as inactive or inconclusive. % is scaled to controls: 0 for no effect and ±100 for the full control effect.
SMILES,DT40 TDP1 CPT,CtBP-E1A blk,Six1-Eya2 blk,IL1B secr inh,TDP1 inh,DT40 TDP1 no CPT
Cc1ccc(-c2csc(C3=C(O)CN(NC(=O)c4ccc([N+](=O)[O-])cc4)C3=N)n2)cc1,-11%,-9,4,-5,1%,-7%
Cc1cc(/C=C2/C(=O)N(C)C(=S)N2C)ccc1N1CCCC1,?,?,?,12,10%,?
COc1ccccc1N1CCN(CC(=O)Nc2ccc(Cl)c(C(F)(F)F)c2)CC1,21µM*,3,-5,-10,-3%,?
CCC(c1nnnn1-c1ccc2c(c1)OCCO2)N1CCN(c2ccccc2)CC1 (stereo not given),?,-13,-22,26,/,?
Nc1c(Cl)cc(-c2cn(CCC(=O)O)c(-c3ccc(Cl)nc3)n2)cc1Cl,-7%,-1,-20,5,4%,4%
COc1ccc(CCNC(=O)c2cc(=O)c3cc(C)ccc3o2)cc1OC,?,/,-12,24,/,21µM*
O=C(C1CCC(CNS(=O)(=O)c2cccc3cccnc23)CC1)N1CCc2ccccc21 (stereo not given),?,-7,-10,-8,2%,18µM*
Cn1c2c(c(=O)n(C)c1=O)C(c1ccc(F)cc1)C(C#N)=C(N)O2 (stereo not given),13%,-7,0,-69*,1%,3%
Cc1ccc(CN(C)C(=O)COC(=O)CSc2ccc(C(N)=O)cc2[N+](=O)[O-])cc1,-4%,-2,-8,73,2%,-20%
Cc1cc(C)n(-c2nc(NCCN(C)C)c3c4c(sc3n2)COC(C)(C)C4)n1,?,-7,10,/,3%,23µM*
CC1=C(C(=O)N(C(C)C)C(C)C)CC(CC(=O)NCCc2ccccn2)C(=O)N1Cc1ccccc1 (stereo not given),-10%,2,5,8,/,-28%
Cc1ccc2nc(-c3ccc(NC(=O)C(C)Sc4nncs4)cc3)sc2c1 (stereo not given),?,/,-20,-20,/,9.2µM*
COc1ccc(/C=N/Nc2nn3cnnc3c3ccccc23)cc1,13%,-74*,?,-12,1%,?
COc1ccc(COc2ccc(S(=O)(=O)N3CCCC3)cc2C(N)=O)cc1F,-20%,-15,3,-1,-10%,-13%
CCCn1c(N)c(C(c2ccc(OC)cc2)N2CCN(c3ccccc3)CC2)c(=O)[nH]c1=O (stereo not given),-2%,-3,-11,?,-2%,5%
CN(C)C(=O)c1ccc(NC(=O)CC2SC(N3CCCC3)=NC2=O)cc1 (stereo not given),3%,-24,7,5,1%,8%
Cc1cccc(NC(=S)NC2CCN(Cc3ccccc3)CC2)c1C,?,-2,-2,-8,-3%,?
O=C(O)Cc1ccc(NS(=O)(=O)c2ccc3ccccc3c2)cc1,-4%,-3,9,14,/,24%
COc1ccc(Cl)cc1NC(=O)CSc1cccc[n+]1[O-],-15%,-2,-7,-2,0%,-1%
COc1ccc(-n2cc(-c3ccc4c(c3)OCO4)n(CC(=O)Nc3cccc(C)c3)c2=O)cc1,23µM*,/,/,/,0%[12.3 µM],?
CCOC(=O)C1(C)CCN1C(=O)c1cc(-c2ccc(Cl)cc2)oc1C (stereo not given),18µM*,-2,0,-103*,/,5.2µM*
COC(=O)c1c(NC(=O)C2COc3ccccc3O2)sc2c1CCN(C(C)=O)C2 (stereo not given),12µM*,-3,-11,14,8%,?
O=C(COc1c(Br)cc(Br)c2cccnc12)N1CCCCC1,-23%,-7,-12,-6,-5%,?
Cn1c(=O)c2c(SCC(=O)NCC3CCCO3)nc(-c3cccs3)nc2n(C)c1=O (stereo not given),/,/,/,/,-2%,/
CC1Cc2cc(S(=O)(=O)N3CCN(C)CC3)ccc2N1C(=O)C1CC1 (stereo not given),-6%,-13,5,-4,-1%,10%
